Screening data (PubChem BioAssay)
The list is not random: actives were taken first. Their share in the collection is about 19%.
IL1B secr inh: qHTS for Inhibitors of Inflammasome Signaling: IL-1-beta AlphaLISA Primary Screen; THP-1 LPS/ATP IL-1B secretion, AlphaLISA, 16 h; hits give low values; activity change, % at 57.5 µM; 360,000 tested, 4.7% active; AID 743279, 2014; in the data active = activity change below about -50%; inconclusive = mostly about -30% to -49%
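Secreted IL-1B measured by AlphaLISA bead assay after 16 h compound exposure of THP-1 cells; compounds (final up to 57.5 uM) added 1 h before LPS (250 ng/mL) and ATP (1.25 mM) stimulation; lower signal means less secretion.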
DT40 TDP1 no CPT: qHTS for Inhibitors of human tyrosyl-DNA phosphodiesterase 1 (TDP1): qHTS in cells in absence of CPT | DT40 Tdp1-/- hTDP1 cells, no CPT, ATP luminescence, 48 h | Potency, µM (highest dose often 46.2 µM), most hits filed as inhibitors | 420,000 tested, 15% active | AID 686978, 2013; note: nearly all actives have a fitted effect of over 55% in size
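Camptothecin absent (DMSO only). Human TDP1-complemented DT40 knockout cells, 400 cells/well, 37 °C for minimum 48 hr; ATP measured via CellTiter-Glo, 30 min dark incubation, luminescence.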
SW480 rerep: A quantitative high throughput screen for small molecules that induce DNA re-replication in SW480 colon adenocarcinoma cells. 340,000 tested, 1.8% active. Potency, µM (titrated, usually from 46.1 µM), most hits filed as activators. SW480 DNA re-replication, Hoechst DNA content imaging, 48 h; note: nearly all actives have a fitted effect of over 55% in size
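DNA re-replication was detected as more nuclei of elevated Hoechst intensity after 48 hr exposure to compound (23 nL pinned per well of 250 cells).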
MCF10A rerep: A quantitative high throughput screen for small molecules that induce DNA re-replication in MCF 10a normal breast cells; 350,000 tested, 2.9% active; MCF 10A DNA re-replication, Hoechst nuclear intensity, 48 h; AID 624296, 2012; Potency, µM (titrated, usually from 46.1 µM), hits mostly activators; note: nearly all actives have a fitted effect of over 50% in size
TDP1 cell CPT: qHTS for Inhibitors of human tyrosyl-DNA phosphodiesterase 1 (TDP1): qHTS in cells in presence of CPT. chicken DT40 Tdp1-/-;hTDP1 cells + 20 nM CPT, ATP luminescence, 48 h. 420,000 tested, 12% active. Potency, µM (top dose mostly 46.2 µM), hits mostly inhibitors; note: nearly all actives have a fitted effect of over 55% in size
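Chicken DT40 Tdp1-/- cells complemented with human TDP1, 400 cells/well, exposed to compounds plus 20 nM camptothecin for at least 48 h at 37 C; viability read as ATP content by CellTiter-Glo luminescence.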
BCR signal inh: qHTS Assay to Find Inhibitors of Chronic Active B-Cell Receptor Signaling. Potency, µM (series often up to 46.1 µM), actives largely listed as inhibitors. AID 493014, 2011. 340,000 tested, 0.05% active. ABC-DLBCL IkBa-CBG/CBR reporter, luminescence ratio, 4 h; active = well fitted inhibition curve with a large enough effect in the signal ratio, with a control signal flat, not every such curve was filed as active; inconclusive = small, poorly fitted or top-dose-only effect, or effect the other way, or a change in a side signal; the % refers to the signal ratio
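Concentration-response series (up to 46 uM) were applied to TMD8 dual-reporter cells for 4 h at 37C with doxycycline. Green/red ratio, after filter-overlap correction, defined %Activity; red signal alone was normalised to basal cells and zero luminescence.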
Large screens that a line does not name were inactive; ! = not active in a repeat. Unless noted, calls come from the whole dose curve; as a rule, active = well fitted curve in the direction sought with a large enough effect; inconclusive = small, poorly fitted or top-dose-only effect, or another doubt; inactive = no such curve, though single readings can be large; an effect the other way counts as inactive or inconclusive.

Cc1ccc2nc(/C(C#N)=C/c3cccc(Br)c3)[nH]c2c1	DT40 TDP1 no CPT 16µM, TDP1 cell CPT 15µM (no result: IL1B secr inh, SW480 rerep, MCF10A rerep, BCR signal inh)
CC(=O)Nc1ccc(NC(=O)C2CC(=O)N(c3cccc(C)c3C)C2)cc1 (centres undefined)	none
CCOC(=O)c1sc(N(Cc2ccccc2)C(=O)COC(=O)c2ccc(O)cc2)nc1C	IL1B secr inh inconclusive, DT40 TDP1 no CPT 5.8µM, SW480 rerep inconclusive, MCF10A rerep 9.2µM, TDP1 cell CPT 9.2µM, BCR signal inh inconclusive
c1ccc(CN(CC2=NCCN2)c2ccccc2)cc1	DT40 TDP1 no CPT inconclusive, SW480 rerep 0.231µM!, TDP1 cell CPT inconclusive, BCR signal inh inconclusive
CCN(CC)C(=O)C1=C(C)N(CCCOC)C(=O)C(CC(=O)NCc2ccco2)C1 (centres undefined)	none (no result: SW480 rerep, MCF10A rerep, BCR signal inh)
Cc1nn(-c2ccccc2)c(-n2cccc2)c1C(=O)NCc1ccccc1Cl	DT40 TDP1 no CPT 25.9µM, TDP1 cell CPT 20.6µM (no result: IL1B secr inh, SW480 rerep, MCF10A rerep, BCR signal inh)
O=[N+]([O-])c1cccc(N=Nc2ccc(O)cc2O)c1	IL1B secr inh -67.6, DT40 TDP1 no CPT 5.17µM, SW480 rerep 13µM, MCF10A rerep inconclusive, TDP1 cell CPT 3.26µM (no result: BCR signal inh)
c1ccc(-c2nc(NC3CCCC3)c3ccccc3n2)cc1	IL1B secr inh -63, TDP1 cell CPT inconclusive, BCR signal inh inconclusive
O=C(Nc1ncccn1)c1ccc(Cl)c([N+](=O)[O-])c1	SW480 rerep inconclusive
Cc1ccc(-c2c3c([nH]c(=S)c2C#N)CCCC3)o1	DT40 TDP1 no CPT inconclusive, TDP1 cell CPT 23µM
Oc1oc(-c2ccccc2)nc1C=Nc1ccccc1	IL1B secr inh -54.8, BCR signal inh inconclusive
Cc1ccc(C(CC(=O)O)NC(=O)c2ccc(S(=O)(=O)N3CC(C)OC(C)C3)cc2)cc1 (centres undefined)	none
O=C(CSc1nnc(C2CC2)n1Cc1ccccc1)N1CCNC1=O	none
Cn1c(=O)n(C)c2cc(NS(=O)(=O)c3ccc(C(C)(C)C)cc3)ccc21	DT40 TDP1 no CPT 18.4µM, TDP1 cell CPT 18.4µM, BCR signal inh inconclusive
CC(C)(C)NC(=S)NC1CC1	none
COc1ccc(OC)c(S(=O)(=O)Nc2cccc(-c3ccc(N4CCCCC4)nn3)c2)c1	none (no result: IL1B secr inh, SW480 rerep, MCF10A rerep, BCR signal inh)
O=C(O)C(CCC(C(=O)O)c1ccccc1)c1ccccc1 (centres undefined)	none (no result: BCR signal inh)
CC(=O)SC1CC(=O)C=C2CCC3C4CCC(=O)OC4(C)CCC3C21C (centres undefined)	MCF10A rerep inconclusive (no result: BCR signal inh)
CCOc1ccc(S(=O)(=O)Nc2ccc(C(=O)NCC(C)(C)N3CCOCC3)cc2)cc1	TDP1 cell CPT inconclusive
C[C@H](CO)N1C[C@H](C)[C@@H](CN(C)Cc2ccncc2)Oc2ccc(NC(=O)CCCCCC(=O)Nc3ccccc3N)cc2C1=O	none
COc1ccccc1N1CCN(S(=O)(=O)c2c(C)sc3ncn(CC(=O)Nc4ccc(C(F)(F)F)cc4)c(=O)c23)CC1	DT40 TDP1 no CPT inconclusive, TDP1 cell CPT 16.4µM (no result: IL1B secr inh, SW480 rerep, MCF10A rerep, BCR signal inh)
O=C(C1CCN(S(=O)(=O)c2cccc3nonc23)CC1)N1CCN(c2ccccc2)CC1	DT40 TDP1 no CPT 23µM, TDP1 cell CPT inconclusive (no result: IL1B secr inh, SW480 rerep, MCF10A rerep, BCR signal inh)
CC[C@]12C(=O)N(C)C[C@H]([C@@H]3C(=O)N(C)C(=O)[C@@H]31)N2C(=O)c1ccc(Cl)c(Cl)c1	none (no result: BCR signal inh)
Cn1cnnc1Sc1cc(N2CCN(S(=O)(=O)c3ccccc3)CC2)ccc1[N+](=O)[O-]	DT40 TDP1 no CPT inconclusive, TDP1 cell CPT inconclusive
O=C1[C@@H]2Cc3c([nH]c4ccccc34)C(c3cccc([N+](=O)[O-])c3)N2C(=O)CN1CCCO (some centres undefined)	none
CN1C(=O)[C@H]2[C@@H](/C=C/c3ccccc3)N3C(=O)CN(Cc4ccccn4)C(=O)[C@@]3(C)[C@H]2C1=O	MCF10A rerep inconclusive
Cc1cc(C)c2cc(CN(Cc3nnnn3C3CCCCC3)CC3CCCO3)c(=O)[nH]c2c1 (centres undefined)	DT40 TDP1 no CPT 13µM, TDP1 cell CPT inconclusive
CC(O)[C@H]1CNC(=O)C(=O)N1CCc1cc(C(F)(F)F)cc(C(F)(F)F)c1 (some centres undefined)	none
Cc1cc2c(cc1C)-n1nnnc1C(N1CCN(CC(=O)NC(C)C)CC1)C(=O)N2 (centres undefined)	TDP1 cell CPT inconclusive (no result: SW480 rerep, MCF10A rerep, BCR signal inh)
Cc1cc(C)c(C)c(OCC(O)CN2CCN(c3ccccn3)CC2)c1 (centres undefined)	TDP1 cell CPT inconclusive
Clc1ccccc1-c1nn2c(-c3ccncc3)nnc2s1	IL1B secr inh -66.8, DT40 TDP1 no CPT 23.1µM, TDP1 cell CPT 16.4µM, BCR signal inh inconclusive
O=C1Cc2cc(NS(=O)(=O)c3ccc([N+](=O)[O-])cc3)cc3c2N1CCC3	TDP1 cell CPT inconclusive
COc1ccc(OCc2cc(C(=O)NC(C)c3csc(C)n3)no2)c(Cl)c1 (centres undefined)	DT40 TDP1 no CPT inconclusive, TDP1 cell CPT inconclusive
Cn1c(=O)c2cc(S(=O)(=O)Nc3ccc4c(c3)OCO4)ccc2n(C)c1=O	DT40 TDP1 no CPT 7.08µM, TDP1 cell CPT 2.06µM, BCR signal inh inconclusive
COc1ccc(/C=C2\Sc3ccc(C(=O)N4CCCC4)cc3N(C)C2=O)cc1OC	DT40 TDP1 no CPT inconclusive, SW480 rerep 4µM, BCR signal inh inconclusive
COc1ccccc1-c1cc(C(F)(F)F)nc(S(=O)(=O)CCCC(=O)NCc2ccc(F)cc2)n1	IL1B secr inh -99.6, DT40 TDP1 no CPT 4.11µM, SW480 rerep inconclusive, MCF10A rerep 4.11µM, TDP1 cell CPT 2.91µM, BCR signal inh inconclusive
COCCCNc1oc(/C=C/c2ccccc2)nc1C#N	SW480 rerep 7.9µM, MCF10A rerep 16µM
CCCn1c(SCC(=O)N2CCN(C(C)=O)CC2)nc2sc3c(c2c1=O)CCC3	SW480 rerep inconclusive
COC(=O)CCC[C@H]1CC2(C[C@H](CCCO[Si](C)(C)C(C)(C)C)N1C(=O)OC(C)(C)C)OCCO2	DT40 TDP1 no CPT 18.4µM, SW480 rerep inconclusive, MCF10A rerep inconclusive, TDP1 cell CPT inconclusive
O=S(=O)(Nc1cccc2cccnc12)c1ccccc1	IL1B secr inh -104, DT40 TDP1 no CPT 8.2µM, SW480 rerep 23µM, MCF10A rerep 21µM, TDP1 cell CPT 13µM, BCR signal inh inconclusive
CCCCn1c(/N=C/c2ccccc2NS(=O)(=O)c2ccc(C)cc2)nc2ccccc21	DT40 TDP1 no CPT 23µM, MCF10A rerep inconclusive, TDP1 cell CPT inconclusive
Cc1cc(C(=O)NCC2CCC3(CCN(Cc4cc(F)ccc4F)CC3)O2)n(C)n1 (centres undefined)	DT40 TDP1 no CPT inconclusive (no result: IL1B secr inh, SW480 rerep, MCF10A rerep, BCR signal inh)
O=C(c1ccc2c(c1)OCO2)N1CCN(c2ccc(Cl)cc2)CC1	DT40 TDP1 no CPT inconclusive, MCF10A rerep inconclusive
COc1ccccc1C(=O)Nc1nc(-c2ccc(S(=O)(=O)N3CCOCC3)cc2)cs1	IL1B secr inh inconclusive, DT40 TDP1 no CPT 2.31µM, MCF10A rerep inconclusive, TDP1 cell CPT 2.59µM, BCR signal inh inconclusive
